Test results from the supplement of paper PMC13380429.
A number with no mark means an inactive call.

tested on: Vero E6 infected with SARS-CoV-2; assay: SARS-CoV-2 infection rate relative to infected DMSO; higher = more infection, active = 60 or less; details: 24 h

SMILES	SARS-CoV-2 infection rate
CCN(CC)C(=O)[C@@]1(c2ccccc2)C[C@H]1CN [milnacipran] (10 µM)	105%
CC(O)CN1CCN(CC(=O)[O-])CCN(CC(=O)[O-])CCN(CC(=O)[O-])CC1.[Gd+3] (stereo not given) [gadoteridol] (10 µM)	108%
N#CSc1cc(SC#N)c(N)nc1N (0.833333 µM)	98.5%
NCCCCCNCC12CC3CC(CC(C3)C1)C2 (10 µM)	97.5%
Cc1cnc(-c2ccccc2C(C)C)nc1NCc1ccc(-n2ccnn2)cc1 (10 µM)	101%
O=C(O)c1cc(O)c2ccc(Cl)cc2n1 [7-chlorokynurenic-acid] (10 µM)	110%
Oc1ccc2c3c1O[C@H]1c4oc5ccccc5c4C[C@@]4(O)[C@@H](C2)N(CC2CC2)CC[C@]314 [naltriben] (10 µM)	106%
Cc1cc(Nc2nc(N[C@@H](C)c3ccc(F)cc3)c(C#N)cc2F)n[nH]1 (10 µM)	110%
CN(C)CCCN1c2ccccc2Sc2ccc(C(F)(F)F)cc21 [triflupromazine] (10 µM)	56% (active)
CN(Cc1cnc2nc(N)nc(N)c2n1)c1ccc(C(=O)N[C@@H](CCC(=O)O)C(=O)O)cc1 [methotrexate] (10 µM)	100%
NC(=O)CCCCC1CCSS1 (stereo not given) [lipoamide] (10 µM)	108%
C[C@@H](C(=O)O)c1ccc(-c2ccccc2)c(F)c1 (racemic) [flurbiprofen-(+/-)] (10 µM)	107%
CN[C@@H](C)C(=O)N[C@H]1CCCC[C@H]2CC[C@@H](C(=O)N[C@@H](c3ccccc3)c3cn(CCCCc4ccc(CCCCn5cc([C@@H](NC(=O)[C@@H]6CC[C@@H]7CCCC[C@H](NC(=O)[C@H](C)NC)C(=O)N76)c6ccccc6)nn5)cc4)nn3)N2C1=O (10 µM)	98%
O=NO [sodium-nitrite] (10 µM)	108%
Nc1nnc(-c2cccc(Cl)c2Cl)c(N)n1 [lamotrigine] (10 µM)	110%
C[C@H]1O[C@@H](n2cc(F)c(=O)[nH]c2=O)[C@H](O)[C@@H]1O [doxifluridine] (10 µM)	108%
COc1ccc(O)c(C(C)(C)C)c1.COc1ccc(O)cc1C(C)(C)C [butylated-hydroxyanisole] (10 µM)	116%
COc1ccc2ccc(=O)oc2c1CC=C(C)C [osthol] (10 µM)	107%
COc1ccc2c(Oc3ccc(NC(=O)c4c(C)n(CC(C)(C)O)n(-c5ccccc5)c4=O)nc3)ccnc2c1 (10 µM)	98%
C[C@@H]1C/C=C/C=C/C=C/C=C/[C@H](O[C@@H]2O[C@H](C)[C@@H](O)[C@H](N)[C@@H]2O)C[C@@H]2O[C@](O)(C[C@@H](O)C[C@H]3O[C@@H]3/C=C/C(=O)O1)C[C@H](O)[C@H]2C(=O)O [natamycin] (10 µM)	108%

SMILES	SARS-CoV-2 infection rate
C=C(C)[C@@H]1CC[C@]2(CO)CC[C@]3(C)[C@H](CC[C@@H]4[C@@]5(C)CC[C@H](O)C(C)(C)[C@@H]5CC[C@]43C)[C@@H]12 (10 µM)	99.5%
CC(C)(C)NCC(O)c1ccc(O)c(CO)c1 (stereo not given) [albuterol] (10 µM)	100%
Cc1ccc(-n2nc(C(C)(C)C)cc2NC(=O)NCc2cc(F)ccc2Oc2ccc3c(cnn3CCO)c2)cc1 [pexmetinib] (0.833333 µM)	105%
Cc1nc2cnc3ccc(C#Cc4cccnc4)cc3c2n1-c1ccc(C(C)(C)C#N)cc1 (10 µM)	109%
CC[C@H]1[C@@H](O)[C@@H]2[C@H](CC[C@]3(C)[C@@H]([C@H](C)CCC(=O)O)CC[C@@H]23)[C@@]2(C)CC[C@@H](O)C[C@@H]12 [obeticholic-acid] (10 µM)	101%
C[C@H](Cc1cc2c(c(C(N)=O)c1)N(CCCO)CC2)NCCOc1ccccc1OCC(F)(F)F [silodosin] (10 µM)	106%
CCN(CC)Cc1cc(Nc2ccnc3cc(Cl)ccc23)ccc1O [amodiaquine] (10 µM)	17.5% (active)
C=C1CC[C@@H]2[C@](C)(CO)[C@H](O)CC[C@@]2(C)[C@@H]1C/C=C1/C(=O)OC[C@H]1O [andrographolide] (0.833333 µM)	106%
CC(C)(C)Sc1c(CC(C)(C)C(=O)O)n(Cc2ccc(Cl)cc2)c2ccc(OCc3ccc4ccccc4n3)cc12 [quiflapon] (10 µM)	106%
Cc1ccc2cc(-c3c(C)ccc(C(=O)c4c(-c5ccccc5)n(C)n(-c5ccccc5)c4=O)c3N)ccc2n1 (10 µM)	76%
C[C@H](Cc1ccc(OCC(=O)O)cc1)NC[C@H](O)c1cccc(Cl)c1 (10 µM)	107%
CCN(CC)CCNC(=O)COc1ccc(OC)cc1 [mefexamide] (10 µM)	113%
O=C(NCCN1CCC2(CC1)C(=O)NCN2c1cccc(F)c1)c1ccc(F)c(F)c1 (10 µM)	75.5%
N=C(N)NCCCC[C@@H]1NC(=O)CCSSC[C@@H](C(N)=O)NC(=O)[C@@H]2CCCN2C(=O)[C@H](Cc2c[nH]c3ccccc23)NC(=O)[C@H](CC(=O)O)NC(=O)CNC1=O [eptifibatide] (10 µM)	118%
COC(=O)C1=CCCN(C)C1 [arecoline] (10 µM)	100%
Cc1cc(OI)c(C(C)C)cc1-c1cc(C(C)C)c(OI)cc1C [thymol-iodide] (10 µM)	104%
O=C(O)c1cc(=O)c2ccccc2o1 [chromocarb] (10 µM)	106%
Cc1nn(C)c2nc(NNC(=O)Nc3cc(Cl)nc(Cl)c3)cc(C(C)C)c12 (10 µM)	108%
CO[C@]12C[C@@H](COC(=O)c3cncc(Br)c3)CN(C)[C@@H]1Cc1cn(C)c3cccc2c13 [nicergoline] (10 µM)	81%
Cc1c(C)c2c(c(C)c1O)CC[C@@](C)(CCC[C@H](C)CCC[C@H](C)CCCC(C)C)O2 [vitamin-E] (10 µM)	117%
